Measured values from PubChem BioAssay (NCI).
Compounds without any hit were thinned out: in the full panel of roughly 79,000, 15% have a hit. Unmarked numbers belong to inactive results. Activity calls are given as the source filed them. Cut-off read from the data, not from the text of the source: active = growth inhibition above about 70%; inactive = the rest.

Tests used:
[1] = NCI Yeast Anticancer Drug Screen. Data for the rad50 strain (AID 155);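 note: 0% = growth of vehicle-only cultures of the same strain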; conditions: S. cerevisiae rad50 strain growth inhibition, hits give high values
Method in brief: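 A DNA repair-deficient yeast mutant serves as the test organism; compound-induced growth inhibition is calculated against vehicle-treated cells.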

[2] = NCI Yeast Anticancer Drug Screen. Data for the mec2-1 strain (AID 157); conditions: S. cerevisiae mec2-1 strain, hits give high values
Method in brief: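 Readout is yeast growth inhibition, normalised to vehicle-treated controls, in the mec2-1 strain exposed to compound.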

[3] = NCI Yeast Anticancer Drug Screen. Data for the sgs1 mgt1 strain (AID 161);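 note: 0% = growth of cultures given vehicle only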; conditions: S. cerevisiae sgs1 mgt1 strain, hits give high values
Method in brief: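 Yeast cells carrying a defined DNA-repair defect were exposed to test compounds. Growth inhibition was measured relative to vehicle-treated controls.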

[4] = NCI Yeast Anticancer Drug Screen. Data for the cln2 rad14 strain (AID 165);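 note: 0% = growth equal to vehicle treated cultures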; conditions: S. cerevisiae cln2 rad14 strain, hits give high values
Method in brief: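 Relative to vehicle controls, growth inhibition of compound-treated cln2 rad14 yeast was recorded.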

[5] = NCI Yeast Anticancer Drug Screen. Data for the bub3 strain (AID 167); conditions: S. cerevisiae bub3 mutant strain, hits give high values
Method in brief: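 Inhibition values come from growth of compound-treated mutant yeast normalised to vehicle-treated controls.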

[6] = NCI Yeast Anticancer Drug Screen. Data for the mlh1 rad18 strain (AID 175); conditions: S. cerevisiae mlh1 rad18 strain growth inhibition, hits give high values
Method in brief: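 Test agents were incubated with a yeast strain of defined genotype (DNA damage repair defect). Inhibition of growth was derived by comparison with vehicle-exposed cultures.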

[7] = at 5.0 µM (retest, dose inferred, filed as 0.5)
[8] = at 50.0 µM (retest, dose inferred, filed as 5.0)

| Compound | growth inhibition [1, 7] | growth inhibition [1, 8] | growth inhibition ([1]; at 50.0 µM) | growth inhibition [2, 7] | growth inhibition [2, 8] | growth inhibition ([2]; at 50.0 µM) | growth inhibition [3, 7] | growth inhibition [3, 8] | growth inhibition ([3]; at 50.0 µM) | growth inhibition [4, 7] | growth inhibition [4, 8] | growth inhibition ([4]; at 50.0 µM) | growth inhibition [5, 7] | growth inhibition [5, 8] | growth inhibition ([5]; at 50.0 µM) | growth inhibition [6, 7] | growth inhibition [6, 8] | growth inhibition ([6]; at 50.0 µM) |
| --- | --- | --- | --- | --- | --- | --- | --- | --- | --- | --- | --- | --- | --- | --- | --- | --- | --- | --- |
| COc1cccc(C2N(Cc3ccc(N(CCCl)CCCl)cc3C)CCCN2Cc2ccc(N(CCCl)CCCl)cc2C)c1O | 7% | 94% (active) | 27.6% | -2% | 96% (active) | 10.2% | -2% | 97% (active) | 64.5% | -5% | 82% (active) | -12.6% | -6% | 89% (active) | 0.75% | 8% | 93% (active) | 40.1% |
| CC(=O)OC1CC[C@@]2(C)C(=CC[C@@H]3[C@@H]2CC[C@]2(C)C(OC(C)=O)[C@H](n4ccnc4)C[C@@H]32)C1 (stereo not given in full) | 22% | 84% (active) | 71.8% (active) | 8% | 52% | 62.8% | 14% | 78% (active) | 75.2% (active) | 9% | 58% | 69.9% | -43% | 74% (active) | 77% (active) | 17% | 56% | 91.2% (active) |
| Cc1nnc2n1-c1ccc(Cl)cc1C(c1ccccc1)=[N+]([O-])C2 | 4% | 0% | -16.8% | -3% | -9% | -0.7% | 1% | 3% | 3.05% | 1% | 12% | 64.7% | -1% | -1% | 7.45% | -3% | -4% | -6.2% |
| CC[CH2][Pb]([CH2]CC)([CH2]CC)[NH]S(=O)(=O)c1ccc(C)cc1 | 99% (active) | 99% (active) | 99.5% (active) | 99% (active) | 100% (active) | 99.7% (active) | 99% (active) | 99% (active) | 99.6% (active) | 98% (active) | 99% (active) | 97.9% (active) | 100% (active) | 100% (active) | 99.5% (active) | 99% (active) | 100% (active) | 99.5% (active) |
| CCCCCCCC[N+]12CN3CN(CN(C3)C1)C2 | -5% | -21% | 1.75% | -2% | -33% | 4.1% | -6% | -28% | 7.75% | 2% | -38% | 30.4% | 1% | -25% | 31.8% | -1% | -26% | 16.9% |
| CCCNC1=C(C)C(=O)C2=C(C1=O)[C@H](COC(N)=O)[C@]1(OC)[C@@H]3N[C@@H]3CN21 | 15% | 66% | 36.8% | 15% | 76% (active) | 38.9% | 11% | 64% | 39.6% | 5% | 79% (active) | 51.7% | 2% | 37% | 9.7% | 47% | 93% (active) | 79.8% (active) |
| O=C(CBr)Nc1ccccc1 | 40% | 99% (active) | 97% (active) | 22% | 99% (active) | 98.9% (active) | 36% | 99% (active) | 98.4% (active) | 25% | 99% (active) | 97.3% (active) | 74% (active) | 99% (active) | 97.1% (active) | 48% | 100% (active) | 97.8% (active) |
| O=[N+]([O-])c1ccc(C(Br)Br)cc1 | 93% (active) | 99% (active) | 99.6% (active) | 74% (active) | 99% (active) | 99.6% (active) | 79% (active) | 99% (active) | 99.7% (active) | 70% (active) | 99% (active) | 98.6% (active) | 74% (active) | 99% (active) | 99.5% (active) | 97% (active) | 99% (active) | 99.5% (active) |
| O=C(Nc1ccccc1)c1cc([N+](=O)[O-])ccc1O.[Ni] | 51% | 45% | 69.3% | 34% | 37% | 57.6% | 34% | 100% (active) | 77.5% (active) | 46% | 100% (active) | 33.5% | 54% | 99% (active) | 59.8% | 38% | 36% | 52.3% |
| NC(=O)Nc1ccc([As](Sc2ccccc2C(=O)O)Sc2ccccc2C(=O)O)cc1 | -1% | 14% | 15.9% | -3% | -1% | 4.75% | -3% | 10% | 17.3% | -8% | 24% | 28.9% | -8% | 26% | -7.1% | -4% | 8% | 20.1% |
| N#C[S-].[Ce+3].c1cnc2c(c1)ccc1cccnc12.c1cnc2c(c1)ccc1cccnc12.c1cnc2c(c1)ccc1cccnc12 | 96% (active) | 99% (active) | 92% (active) | 99% (active) | 100% (active) | 94.8% (active) | 100% (active) | 100% (active) | 91% (active) | 94% (active) | 98% (active) | 93.5% (active) | 99% (active) | 99% (active) | 93% (active) | 97% (active) | 99% (active) | 92.8% (active) |
| [Cl][Pt+2][Cl].[NH-]c1ccc([N+](=O)[O-])cc1[NH-] | 40% | 73% (active) | 63.8% | 27% | 62% | 75.7% (active) | 100% (active) | 94% (active) | 75.5% (active) | 99% (active) | 94% (active) | 54.6% | 100% (active) | 95% (active) | 68.3% | 58% | 79% (active) | 70.5% (active) |
| CC(=O)[O][Sn]([CH3])([CH3])[c]1ccccc1 | 2% | 78% (active) | 81.2% (active) | 3% | 50% | 82.8% (active) | 1% | 92% (active) | 92.5% (active) | -13% | 77% (active) | 74.9% (active) | -6% | 83% (active) | 84.2% (active) | 3% | 94% (active) | 96.3% (active) |
| CC(=O)[C-](I)C(C)=O.CC(=O)[C-](I)C(C)=O.CC(=O)[C-](I)C(C)=O.[Ru+3] | -6% | 90% (active) | 48.2% | 14% | 95% (active) | 90.5% (active) | 5% | 89% (active) | 35.8% | 26% | 85% (active) | 7.45% | 18% | 90% (active) | -1.95% | 32% | 96% (active) | 53.5% |
| CCC[CH2][Sn]1([CH2]CCC)[O]CC(CN2CCOCC2)[O]1 (stereo not given) | 27% | 34% | 87.7% (active) | 17% | 35% | 91% (active) | 34% | 41% | 91% (active) | 26% | 31% | 88.8% (active) | 22% | 27% | 90.3% (active) | 45% | 44% | 88.8% (active) |
| C[CH2][Sn]1([CH2]C)[O]C(=O)CC(=O)[O]1 | 18% | 37% | 48.2% | 10% | 35% | 70.6% (active) | 14% | 55% | 37.8% | 20% | 19% | 65.8% | 15% | 54% | 59.1% | 16% | 24% | 16.5% |
| C[C@]12Cc3cn4ncnc4nc3CC1CC[C@@H]1[C@@H]2CC[C@]2(C)C(O)CC[C@@H]12 (stereo not given in full) | 21% | 97% (active) | 97.5% (active) | 24% | 99% (active) | 95% (active) | 60% | 99% (active) | 98% (active) | 25% | 91% (active) | 78.7% (active) | 24% | 97% (active) | 97% (active) | 48% | 98% (active) | 98.6% (active) |
| CCO[C@@H]([CH2][Hg][Cl])[C@](C)([CH2][Hg][Cl])OCC | 99% (active) | 99% (active) | 99.4% (active) | 99% (active) | 99% (active) | 99.6% (active) | 99% (active) | 99% (active) | 99.5% (active) | 98% (active) | 99% (active) | 99.3% (active) | 99% (active) | 99% (active) | 99.3% (active) | 99% (active) | 99% (active) | 99.3% (active) |
| CCCCOOC(=O)c1ccccc1C(=O)OOCCCC | 47% | 99% (active) | 99.3% (active) | 33% | 100% (active) | 99.5% (active) | 41% | 100% (active) | 99% (active) | 51% | 99% (active) | 98.7% (active) | 30% | 100% (active) | 99.5% (active) | 70% (active) | 99% (active) | 98.8% (active) |
| CC12C(=O)C=CCC1=CCC1C2CCC2(O)C(=O)OC3(C)C4CC5(C)C(COC16OC23C5C6=O)C(=O)O4 (stereo not given) | 11% | 51% | 78.8% (active) | 24% | 35% | 55.7% | 19% | 31% | 54.4% | 3% | 18% | 30.4% | 14% | 56% | 69.6% | 32% | 64% | 62.5% |
